Source: PubChem BioAssay
Calls of active or inactive are those of the source.

Assays:
[1] = system: PRMT1 (protein arginine N-methyltransferase 1); assay: small molecules binding arginine methyltransferase PRMT1 – biochemical, small-molecule microarray, 635 nm fluorescence, primary screen (AID 1088); settings: higher = more signal;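 note: binding of Prmt1 protein to compounds spotted on small-molecule microarray slides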
[2] = growth effects on S. cerevisiae YJM789 – YJM789 clinical isolate, OD600, 24 h, basal, primary screen (AID 1089); settings: higher = more signal, called active from +8 up or from −8 down;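 note: growth of clinical yeast isolate S. cerevisiae YJM 789 seeded 1000 cells per well; test concentration not given here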
[3] = S. pombe growth modifiers, basal conditions – strain 972, OD600, 24 h, no modulator, primary screen (AID 1090);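 note: basal condition with compound alone and no growth modifier present; test concentration not given here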; settings: S. pombe 972 growth, higher = more signal, called active from +8 up or from −8 down
[4] = budding yeast growth modifiers under rapamycin – strain BY4716, OD600, 96 h, primary screen (AID 1091); note: test concentration not given here; settings: S. cerevisiae BY4716 + rapamycin, higher = more signal, called active from +8 up or from −8 down
[5] = biological target: Torsin-1A-interacting protein 2 (Homo sapiens) (UniProt Q8NFQ8); assay: small molecules binding lysate-expressed LULL1 – cell lysate, human LULL1 lysate, 635/667 nm fluorescence, primary screen (AID 1092); settings: small-molecule microarray, hLULL1 lysate binding, 635 nm fluorescence; higher = more signal;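 note: probe is lysate of COS7 cells overexpressing human LULL1; score merges per-feature 667 nm fluorescence with signal-to-noise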
Chain of Torsin-1A-interacting protein 2 (Homo sapiens) (Q8NFQ8 whole entry, looked up): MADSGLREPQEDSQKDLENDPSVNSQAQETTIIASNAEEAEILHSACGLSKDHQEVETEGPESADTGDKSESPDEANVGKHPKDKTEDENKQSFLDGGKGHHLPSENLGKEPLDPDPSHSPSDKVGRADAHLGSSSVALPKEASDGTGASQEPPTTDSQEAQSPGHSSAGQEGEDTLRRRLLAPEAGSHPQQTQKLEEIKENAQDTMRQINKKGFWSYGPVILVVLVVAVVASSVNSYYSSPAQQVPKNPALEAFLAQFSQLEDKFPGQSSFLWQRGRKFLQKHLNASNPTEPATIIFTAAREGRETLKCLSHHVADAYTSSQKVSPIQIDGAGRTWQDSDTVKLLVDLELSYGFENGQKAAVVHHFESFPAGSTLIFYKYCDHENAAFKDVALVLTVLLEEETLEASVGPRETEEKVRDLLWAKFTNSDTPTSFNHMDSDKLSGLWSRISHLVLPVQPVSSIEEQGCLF

[6] = optical density change of DRC41 E. coli – strain DRC41, OD650, 24 h, E. coli filamentation project, primary screen (AID 1093);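 note: MC1000 strain lacking acrAB efflux and sulA so SOS filamentation is blocked; test concentration not given here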; settings: E. coli DRC41 growth, higher = more signal, called active from +8 up or from −8 down
[7] = probe aLefty2 binding to arrayed compounds – biochemical, biotinylated probe, 635/667 nm fluorescence, primary screen (AID 1094); settings: small-molecule microarray, higher = more signal;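 note: score merges spot fluorescence near 667 nm with spot signal-to-noise ratio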
[8] = system: Noggin (protein binding on small-molecule microarray); assay: small molecules binding Noggin protein – biochemical, 635/667 nm fluorescence, primary screen (AID 1095); settings: 635 nm fluorescence, higher = more signal;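 note: score merges 667 nm feature fluorescence with signal to noise over triplicate slides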
[9] = biological target: Neurogenic locus notch homolog protein 3 (Homo sapiens) (UniProt Q9UM47); assay: small molecules binding NOTCH3 protein – biochemical, 635/667 nm fluorescence, primary screen (AID 1096); settings: small-molecule microarray, 635 nm fluorescence, higher = more signal
Chain of Neurogenic locus notch homolog protein 3 (Homo sapiens) (Q9UM47 whole entry, looked up): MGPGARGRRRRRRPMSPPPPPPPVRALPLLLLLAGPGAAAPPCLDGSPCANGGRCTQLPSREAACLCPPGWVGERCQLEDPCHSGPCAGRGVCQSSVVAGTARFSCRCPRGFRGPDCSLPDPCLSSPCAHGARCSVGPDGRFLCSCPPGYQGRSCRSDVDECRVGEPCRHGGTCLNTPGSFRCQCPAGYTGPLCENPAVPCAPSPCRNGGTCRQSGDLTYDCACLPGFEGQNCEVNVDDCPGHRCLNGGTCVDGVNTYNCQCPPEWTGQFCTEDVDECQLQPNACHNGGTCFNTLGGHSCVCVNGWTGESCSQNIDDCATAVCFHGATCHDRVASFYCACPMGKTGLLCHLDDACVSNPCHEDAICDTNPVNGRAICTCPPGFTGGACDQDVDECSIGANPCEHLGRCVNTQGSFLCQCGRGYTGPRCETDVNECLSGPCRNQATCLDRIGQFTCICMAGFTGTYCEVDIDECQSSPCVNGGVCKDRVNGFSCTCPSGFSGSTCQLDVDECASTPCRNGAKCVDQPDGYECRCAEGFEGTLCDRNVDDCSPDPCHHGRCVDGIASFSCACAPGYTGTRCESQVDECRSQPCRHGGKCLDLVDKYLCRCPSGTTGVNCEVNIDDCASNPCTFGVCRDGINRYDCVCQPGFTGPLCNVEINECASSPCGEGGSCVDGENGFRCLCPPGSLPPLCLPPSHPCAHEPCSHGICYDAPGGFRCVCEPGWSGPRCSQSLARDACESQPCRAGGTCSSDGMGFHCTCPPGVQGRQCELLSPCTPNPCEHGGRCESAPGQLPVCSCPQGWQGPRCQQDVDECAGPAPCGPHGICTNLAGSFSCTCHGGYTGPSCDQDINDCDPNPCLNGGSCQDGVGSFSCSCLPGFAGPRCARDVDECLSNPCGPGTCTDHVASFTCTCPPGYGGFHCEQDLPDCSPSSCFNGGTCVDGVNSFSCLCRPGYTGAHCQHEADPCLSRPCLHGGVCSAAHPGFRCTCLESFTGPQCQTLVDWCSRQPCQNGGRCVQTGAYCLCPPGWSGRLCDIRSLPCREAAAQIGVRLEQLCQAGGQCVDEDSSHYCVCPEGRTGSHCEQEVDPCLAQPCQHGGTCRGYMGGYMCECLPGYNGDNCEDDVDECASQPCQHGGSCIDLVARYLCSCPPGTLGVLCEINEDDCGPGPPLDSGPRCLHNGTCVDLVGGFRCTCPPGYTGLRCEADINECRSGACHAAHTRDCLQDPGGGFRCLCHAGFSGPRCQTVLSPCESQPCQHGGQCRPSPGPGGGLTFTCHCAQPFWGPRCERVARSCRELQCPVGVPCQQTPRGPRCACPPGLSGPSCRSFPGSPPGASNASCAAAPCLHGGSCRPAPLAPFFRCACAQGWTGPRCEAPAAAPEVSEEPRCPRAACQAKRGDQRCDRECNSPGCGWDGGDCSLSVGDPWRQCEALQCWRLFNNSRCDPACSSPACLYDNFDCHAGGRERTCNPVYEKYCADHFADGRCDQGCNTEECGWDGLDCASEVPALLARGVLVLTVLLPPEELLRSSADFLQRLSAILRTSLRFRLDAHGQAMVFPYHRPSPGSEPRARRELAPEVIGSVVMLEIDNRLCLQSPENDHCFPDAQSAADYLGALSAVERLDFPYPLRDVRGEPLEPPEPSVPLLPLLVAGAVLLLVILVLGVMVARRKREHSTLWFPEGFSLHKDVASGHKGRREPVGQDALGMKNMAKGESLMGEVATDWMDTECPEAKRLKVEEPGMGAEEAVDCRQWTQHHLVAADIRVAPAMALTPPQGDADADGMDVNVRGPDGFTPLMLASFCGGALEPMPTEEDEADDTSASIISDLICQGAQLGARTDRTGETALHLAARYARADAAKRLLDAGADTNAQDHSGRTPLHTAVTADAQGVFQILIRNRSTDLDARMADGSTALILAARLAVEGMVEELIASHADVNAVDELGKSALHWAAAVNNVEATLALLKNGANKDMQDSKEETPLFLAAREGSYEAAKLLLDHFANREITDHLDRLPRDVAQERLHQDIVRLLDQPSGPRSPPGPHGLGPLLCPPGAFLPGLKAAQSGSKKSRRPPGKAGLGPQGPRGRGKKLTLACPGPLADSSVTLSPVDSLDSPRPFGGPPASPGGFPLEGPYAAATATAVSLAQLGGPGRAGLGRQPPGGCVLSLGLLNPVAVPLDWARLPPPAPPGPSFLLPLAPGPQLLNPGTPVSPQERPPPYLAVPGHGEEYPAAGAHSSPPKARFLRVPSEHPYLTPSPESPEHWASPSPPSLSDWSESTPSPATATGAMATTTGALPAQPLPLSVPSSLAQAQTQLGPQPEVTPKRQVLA

[10] = probe aEGFR binding to arrayed compounds – biochemical, biotinylated probe, 635/667 nm fluorescence, primary screen (AID 1097); settings: small-molecule microarray, higher = more signal;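 note: probe is a biotinylated anti-EGFR antibody binding compounds printed on slides; score combines fluorescence near 667 nm and signal to noise of each spot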
[11] = system: Plasmodium falciparum Sir2 (PF13_0152, Sir2A); assay: Plasmodium falciparum Sir2A binding compounds – biochemical, small-molecule microarray, 635 nm fluorescence, primary screen (AID 1098); settings: fluorescence 635 nm, higher = more signal;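 note: score merges spot fluorescence intensity with its signal-to-noise ratio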
[12] = probe aDKK1 binding to arrayed compounds – biochemical, biotinylated probe, 635/667 nm fluorescence, primary screen (AID 1099); settings: small-molecule microarray, higher = more signal;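 note: score merges 667nm spot fluorescence with signal to noise across triplicate slides; reference of the scale not given here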
[13] = probe aCHRDL2 binding to arrayed compounds – biochemical, biotinylated probe, 635/667 nm fluorescence, primary screen (AID 1100); settings: small-molecule microarray, higher = more signal
[14] = change in splice reporter luminescence, either direction, cell-based, HEK293, spliceosome inhibition project, primary screen (AID 1101); settings: HEK293 splicing luciferase reporter, 24 h, higher = more signal, called active from +8 up or from −8 down;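 note: HEK293 cells carrying a splicing-competent luciferase reporter gene; test concentration not given here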
[15] = biological target: Fibroblast growth factor 10 (Homo sapiens) (UniProt O15520); assay: compounds binding fibroblast growth factor 10 – biochemical, small-molecule microarray, 635 nm fluorescence, primary screen (AID 1102); settings: FGF10 binding, fluorescence 635 nm, higher = more signal
Chain of Fibroblast growth factor 10 (Homo sapiens) (O15520 whole entry, looked up): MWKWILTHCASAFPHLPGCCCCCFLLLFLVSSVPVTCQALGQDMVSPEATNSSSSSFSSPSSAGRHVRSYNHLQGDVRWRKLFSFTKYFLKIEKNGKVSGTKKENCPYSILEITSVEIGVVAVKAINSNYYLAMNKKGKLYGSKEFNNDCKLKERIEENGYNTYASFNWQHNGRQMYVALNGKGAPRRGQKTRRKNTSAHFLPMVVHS

[16] = system: glycogen synthase kinase-3 (GSK3A per assay name; protocol says GSK3B); assay: compounds binding glycogen synthase kinase-3 – biochemical, small-molecule microarray, 635 nm fluorescence, GSK3A, primary screen (AID 1103); settings: fluorescence 635 nm, higher = more signal; note: the record names both GSK3A and GSK3B
[17] = biological target: Epidermal growth factor receptor (Homo sapiens) (UniProt P00533); assay: compounds binding epidermal growth factor receptor – biochemical, small-molecule microarray, 635 nm fluorescence, primary screen (AID 1104); settings: EGFR binding, higher = more signal;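 note: score merges 667 nm emission intensity with spot signal to noise over triplicate slides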
Chain of Epidermal growth factor receptor (Homo sapiens) (P00533 whole entry, looked up): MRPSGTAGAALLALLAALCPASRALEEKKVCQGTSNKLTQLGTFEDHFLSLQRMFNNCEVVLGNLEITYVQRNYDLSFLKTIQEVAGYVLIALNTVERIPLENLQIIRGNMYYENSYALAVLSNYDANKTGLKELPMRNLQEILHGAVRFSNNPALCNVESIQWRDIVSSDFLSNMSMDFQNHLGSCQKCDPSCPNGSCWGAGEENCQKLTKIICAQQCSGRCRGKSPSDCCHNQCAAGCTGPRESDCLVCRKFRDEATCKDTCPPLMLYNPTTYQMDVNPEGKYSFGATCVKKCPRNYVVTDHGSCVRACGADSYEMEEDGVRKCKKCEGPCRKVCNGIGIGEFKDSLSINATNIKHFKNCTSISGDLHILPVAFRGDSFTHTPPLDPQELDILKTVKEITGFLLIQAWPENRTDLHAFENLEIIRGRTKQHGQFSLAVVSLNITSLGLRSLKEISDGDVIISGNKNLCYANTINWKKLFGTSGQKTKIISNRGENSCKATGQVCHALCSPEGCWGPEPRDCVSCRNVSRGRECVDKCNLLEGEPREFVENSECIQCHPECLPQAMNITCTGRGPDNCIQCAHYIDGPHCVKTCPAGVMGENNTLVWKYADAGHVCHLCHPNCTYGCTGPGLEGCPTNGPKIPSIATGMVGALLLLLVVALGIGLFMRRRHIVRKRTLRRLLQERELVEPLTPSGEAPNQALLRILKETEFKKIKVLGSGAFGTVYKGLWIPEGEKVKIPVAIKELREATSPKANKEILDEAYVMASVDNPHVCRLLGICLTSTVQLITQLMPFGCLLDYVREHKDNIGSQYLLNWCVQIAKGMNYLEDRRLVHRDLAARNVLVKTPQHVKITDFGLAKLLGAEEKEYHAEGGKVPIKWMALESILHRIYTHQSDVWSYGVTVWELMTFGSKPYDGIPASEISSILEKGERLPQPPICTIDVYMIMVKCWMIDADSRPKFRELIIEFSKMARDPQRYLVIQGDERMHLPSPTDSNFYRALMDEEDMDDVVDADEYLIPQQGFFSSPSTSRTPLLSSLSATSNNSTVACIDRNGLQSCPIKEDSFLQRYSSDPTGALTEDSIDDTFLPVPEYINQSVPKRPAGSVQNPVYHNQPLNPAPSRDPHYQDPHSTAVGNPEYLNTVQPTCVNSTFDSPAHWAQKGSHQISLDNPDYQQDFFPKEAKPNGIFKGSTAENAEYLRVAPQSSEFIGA

[18] = biological target: Follistatin-related protein 3 (Homo sapiens) (UniProt O95633); assay: compounds binding follistatin-related protein 3 – biochemical, small-molecule microarray, 635 nm fluorescence, primary screen (AID 1105); settings: FSTL3 binding, higher = more signal;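 note: score merges emission near 667 nm and signal to noise per printed spot across three slides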
Chain of Follistatin-related protein 3 (Homo sapiens) (O95633 whole entry, looked up): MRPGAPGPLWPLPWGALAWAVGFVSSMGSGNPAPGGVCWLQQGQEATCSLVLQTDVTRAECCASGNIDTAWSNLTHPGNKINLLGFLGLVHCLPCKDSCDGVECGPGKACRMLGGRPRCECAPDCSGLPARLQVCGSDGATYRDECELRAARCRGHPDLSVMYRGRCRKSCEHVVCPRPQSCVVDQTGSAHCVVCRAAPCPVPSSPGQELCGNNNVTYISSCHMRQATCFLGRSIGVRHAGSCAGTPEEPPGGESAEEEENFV

[19] = biological target: Dickkopf-related protein 1 (Homo sapiens) (UniProt O94907); assay: small molecules binding DKK1 protein – biochemical, small-molecule microarray, 635 nm fluorescence scan, primary screen (AID 1106); settings: higher = more signal;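 note: score merges emission near 667 nm with signal to noise over three replicate slides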
Chain of Dickkopf-related protein 1 (Homo sapiens) (O94907 whole entry, looked up): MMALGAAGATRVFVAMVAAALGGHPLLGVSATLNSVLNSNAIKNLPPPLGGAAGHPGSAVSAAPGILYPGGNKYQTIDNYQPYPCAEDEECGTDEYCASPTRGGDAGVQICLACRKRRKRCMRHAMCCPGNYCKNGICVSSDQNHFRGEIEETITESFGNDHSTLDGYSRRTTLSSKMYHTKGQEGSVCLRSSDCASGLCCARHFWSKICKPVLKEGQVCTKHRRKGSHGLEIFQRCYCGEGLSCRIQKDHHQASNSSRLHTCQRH

[20] = system: Inhibin beta A chain (activin A); assay: small molecules binding activin A – biochemical, small-molecule microarray, 635 nm fluorescence scan, primary screen (AID 1107); settings: INHBA, higher = more signal;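 note: mouse activin A protein probed at 4.33 µg/mL on printed slides; score merges bound-protein fluorescence near 667 nm with spot signal-to-noise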

## COC(=O)C(CC#Cc1ccc2c(c1)[C@]1(C(=O)N2)[C@H](C(=O)N2CCc3cc(OC)c(OC)cc3C2)[C@H]2C(=O)O[C@H](c3ccccc3)[C@H](c3ccccc3)N2[C@@H]1c1ccc(O)cc1)C(=O)OC
[1]
  composite z-score: 1.48
[2]
  z-score: 2.78 (inactive)
[3]
  z-score: 0.355 (inactive)
[4]
  z-score: 2.62 (inactive)
[5]
  composite z-score: 2.83
[6]
  z-score: 2.04 (inactive)
[7]
  composite z-score: 0.157
[8]
  composite z-score: 1.88
[9]
  composite z-score: 1.09
[10]
  composite z-score: 0.404
[11]
  composite z-score: 1.06
[12]
  composite z-score: 0.432
[13]
  composite z-score: 0.417
[14]
  z-score: 0.362 (inactive)
[15]
  composite z-score: 1.4
[16]
  composite z-score: 1.35
[17]
  composite z-score: 0.919
[18]
  composite z-score: 1.43
[19]
  composite z-score: 1.71
[20]
  composite z-score: -0.227

## CCCCC(O)C1C=CC2C(=O)N(Cc3ccccc3)C(=O)C2N1n1cnnc1 (stereo not given)
[1]
  composite z-score: 0.623
[2]
  z-score: -0.28 (inactive)
[3]
  z-score: 0.653 (inactive)
[4]
  z-score: -0.335 (inactive)
[5]
  composite z-score: 2.57
[6]
  z-score: -0.981 (inactive)
[7]
  composite z-score: -0.103
[8]
  composite z-score: 0.159
[9]
  composite z-score: 0.62
[10]
  composite z-score: 0.035
[11]
  composite z-score: 0.769
[12]
  composite z-score: -0.0884
[13]
  composite z-score: 0.213
[14]
  z-score: -0.75 (inactive)
[15]
  composite z-score: 0.303
[16]
  composite z-score: 0.144
[17]
  composite z-score: 0.188
[18]
  composite z-score: 0.412
[19]
  composite z-score: 0.178
[20]
  composite z-score: 1.05

## COc1ccc(C#Cc2ccc3c(c2)[C@]2(C(=O)N3)[C@H](c3ccc(OCCO)cc3)N3[C@H](c4ccccc4)[C@H](c4ccccc4)OC(=O)[C@H]3[C@@H]2C(=O)N2CCN(c3ncccn3)CC2)cc1
[1]
  composite z-score: 0.61
[2]
  z-score: 1.86 (inactive)
[3]
  z-score: 1.23 (inactive)
[4]
  z-score: 4.94 (inactive)
[5]
  composite z-score: 1.51
[6]
  z-score: 2.6 (inactive)
[7]
  composite z-score: -0.105
[8]
  composite z-score: 0.346
[9]
  composite z-score: 0.824
[10]
  composite z-score: -0.0928
[11]
  composite z-score: 1.12
[12]
  composite z-score: -0.0149
[13]
  composite z-score: -0.275
[14]
  z-score: -0.188 (inactive)
[15]
  composite z-score: 0.214
[16]
  composite z-score: 0.693
[17]
  composite z-score: 0.176
[18]
  composite z-score: 0.602
[19]
  composite z-score: 0.0015
[20]
  composite z-score: 0.433

## NC(=O)NCC#Cc1ccc2c(c1)[C@]1(C(=O)N2)[C@H](c2ccc(OCCO)cc2)N2[C@H](c3ccccc3)[C@H](c3ccccc3)OC(=O)[C@H]2[C@@H]1C(=O)N1CCCCCCC1
[1]
  composite z-score: 1.09
[2]
  z-score: 1.57 (inactive)
[3]
  z-score: 1.43 (inactive)
[4]
  z-score: 3.66 (inactive)
[5]
  composite z-score: 3.3
[6]
  z-score: -0.53 (inactive)
[7]
  composite z-score: 1.73
[8]
  composite z-score: 1.88
[9]
  composite z-score: 1.04
[10]
  composite z-score: 1.06
[11]
  composite z-score: 1.72
[12]
  composite z-score: 2.51
[13]
  composite z-score: 1.17
[14]
  z-score: 0.238 (inactive)
[15]
  composite z-score: 1.5
[16]
  composite z-score: 1.27
[17]
  composite z-score: 1.71
[18]
  composite z-score: 1.64
[19]
  composite z-score: 2.25
[20]
  composite z-score: 1.5

## CCCCCCC#C[Si](O[C@H](c1ccccc1)c1cn(Cc2cccc(Cl)c2)nn1)(C(C)C)C(C)C
[1]
  composite z-score: 1
[2]
  z-score: -0.381 (inactive)
[3]
  z-score: 0.403 (inactive)
[4]
  z-score: -0.162 (inactive)
[5]
  composite z-score: 0.416
[6]
  z-score: 1.12 (inactive)
[7]
  composite z-score: -0.0719
[8]
  composite z-score: 0.255
[9]
  composite z-score: 0.487
[10]
  composite z-score: -0.0828
[11]
  composite z-score: 1.11
[12]
  composite z-score: -0.166
[13]
  composite z-score: -0.287
[14]
  z-score: -0.577 (inactive)
[15]
  composite z-score: 0.155
[16]
  composite z-score: 0.57
[17]
  composite z-score: 0.269
[18]
  composite z-score: 0.309
[19]
  composite z-score: 0.0628
[20]
  composite z-score: 0.308

## C=CC[C@@]1(C(=O)NCC(O)CO)N=C(c2ccc(OCCCO)cc2)O[C@@H]1c1ccccc1 (stereo not given in full)
[1]
  composite z-score: 1.4
[2]
  z-score: -0.646 (inactive)
[3]
  z-score: -1.17 (inactive)
[4]
  z-score: -1.12 (inactive)
[5]
  composite z-score: 3.12
[6]
  z-score: 0.727 (inactive)
[7]
  composite z-score: 0.344
[8]
  composite z-score: 0.315
[9]
  composite z-score: 0.0815
[10]
  composite z-score: 0.168
[11]
  composite z-score: 1.46
[12]
  composite z-score: 1.24
[13]
  composite z-score: 1.34
[14]
  z-score: -0.195 (inactive)
[15]
  composite z-score: 1.47
[16]
  composite z-score: 0.0168
[17]
  composite z-score: -0.829
[18]
  composite z-score: -0.29
[19]
  composite z-score: -0.135
[20]
  composite z-score: 0.505

## C=C(C(=O)CC[C@H](OC(=O)c1cccnc1)c1ccc(OCCO)cc1)C(C)C
[1]
  composite z-score: 1.55
[2]
  z-score: 0.366 (inactive)
[3]
  z-score: -1.54 (inactive)
[4]
  z-score: 0.905 (inactive)
[5]
  composite z-score: 1.76
[6]
  z-score: -0.388 (inactive)
[7]
  composite z-score: -0.0961
[8]
  composite z-score: 0.986
[9]
  composite z-score: 0.717
[10]
  composite z-score: -0.0362
[11]
  composite z-score: 1.56
[12]
  composite z-score: -0.175
[13]
  composite z-score: -0.049
[14]
  z-score: 1.77 (inactive)
[15]
  composite z-score: 1.34
[16]
  composite z-score: -0.0404
[17]
  composite z-score: 0.0365
[18]
  composite z-score: 0.721
[19]
  composite z-score: -0.17
[20]
  composite z-score: 0.958

## O=C1N(Cc2ccccc2)c2ccccc2[C@H]2OC(c3ccc(OCCCO)cc3)=N[C@@]12CCS(=O)(=O)c1ccccc1
[1]
  composite z-score: 1.54
[2]
  z-score: 1.19 (inactive)
[3]
  z-score: 0.485 (inactive)
[4]
  z-score: 8.14 (active)
[5]
  composite z-score: 3.36
[6]
  z-score: -0.81 (inactive)
[7]
  composite z-score: 0.0137
[8]
  composite z-score: 1.75
[9]
  composite z-score: 1.08
[10]
  composite z-score: -0.0531
[11]
  composite z-score: 0.703
[12]
  composite z-score: -0.0921
[13]
  composite z-score: 0.584
[14]
  z-score: 0.212 (inactive)
[15]
  composite z-score: 1.06
[16]
  composite z-score: 1.31
[17]
  composite z-score: 0.385
[18]
  composite z-score: 1.23
[19]
  composite z-score: 0.379
[20]
  composite z-score: 0.808

## COC(=O)[C@@]1(Cc2ccccc2)[C@H]2c3cc(C(=O)N4CCCC4)n(CCO)c3C[C@H]2CN1C(=O)c1ccccc1
[1]
  composite z-score: 0.718
[2]
  z-score: -0.598 (inactive)
[3]
  z-score: 1.45 (inactive)
[4]
  z-score: -1.88 (inactive)
[5]
  composite z-score: 2.92
[6]
  z-score: -0.237 (inactive)
[7]
  composite z-score: 1.35
[8]
  composite z-score: 0.815
[9]
  composite z-score: 0.946
[10]
  composite z-score: 0.986
[11]
  composite z-score: 0.346
[12]
  composite z-score: 2.22
[13]
  composite z-score: 1.5
[14]
  z-score: -1.88 (inactive)
[15]
  composite z-score: 0.615
[16]
  composite z-score: 0.343
[17]
  composite z-score: 0.414
[18]
  composite z-score: 1.14
[19]
  composite z-score: 0.337
[20]
  composite z-score: 0.305

## COc1ccc(C(=O)Nc2ccc(CN3C(=O)[C@@]4(O[C@@H](CC(=O)N5Cc6ccccc6C[C@H]5CO)[C@H]([Si](C)(C)c5ccc(OC)cc5)[C@H]4C)c4ccccc43)cc2)cc1
[1]
  composite z-score: 1.51
[2]
  z-score: -1.8 (inactive)
[3]
  z-score: 0.821 (inactive)
[4]
  z-score: 1.87 (inactive)
[5]
  composite z-score: 1.92
[6]
  z-score: 0.265 (inactive)
[7]
  composite z-score: -0.215
[8]
  composite z-score: 1.61
[9]
  composite z-score: 1.13
[10]
  composite z-score: -0.0961
[11]
  composite z-score: 1.33
[12]
  composite z-score: -0.351
[13]
  composite z-score: -0.342
[14]
  z-score: -1.29 (inactive)
[15]
  composite z-score: 1.01
[16]
  composite z-score: 0.81
[17]
  composite z-score: 1.05
[18]
  composite z-score: 1.19
[19]
  composite z-score: 0.628
[20]
  composite z-score: 0.673
